Reference: PubChem BioAssay (EPA / NIEHS)
Activity calls are given as the source filed them. How the source made its calls: active means hit-call score of the fitted dose curve at least 0.9, where 1 is the maximum; inactive means score below 0.9.

The molecules below were run on Apoptosis regulator Bcl-2 (Homo sapiens) (UniProt P10415) (assay: LTEA_HepaRG_BCL2: Life Technologies and Expression Analysis (LTEA) Assay for Bcl-2 gene using HepaRG (AID 2283475;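 further: BCL2 transcript by TaqMan qRT-PCR normalised to ACTB GAPDH and POLR2A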)). Conditions: mRNA level, 48 h; actives raise or lower the signal.
Chain of Apoptosis regulator Bcl-2 (Homo sapiens) (P10415 whole entry, looked up): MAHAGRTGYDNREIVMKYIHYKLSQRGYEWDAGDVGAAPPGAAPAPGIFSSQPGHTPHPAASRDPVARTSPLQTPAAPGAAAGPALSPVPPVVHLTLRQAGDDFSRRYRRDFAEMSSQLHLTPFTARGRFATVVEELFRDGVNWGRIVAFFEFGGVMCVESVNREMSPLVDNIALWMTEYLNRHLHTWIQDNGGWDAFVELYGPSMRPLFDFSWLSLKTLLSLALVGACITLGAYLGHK
Procedure: LTEA_HepaRG is a cell based, multiplexed-readout assay that uses HepaRG, a human liver cell line, with measurements taken at 48 hours after chemical dosing on a 96-well plate.LTEA_HepaRG_BCL2 is one of 102 assay component(s) measured in the LTEA HepaRG cell culture assay. It is a marker of Cell proliferation, survival, death.Data from the assay component LTEA_HepaRG_BCL2 was analyzed into 1 endpoint. This assay endpoint, LTEA_HepaRG_BCL2, was analyzed with bidirectional fitting relative to DMSO as the negative control and baseline of activity. Using a type of inducible reporter, measures of mRNA induction for gain or loss-of-signal activity can be used to understand regulation of transcription factor activity. To generalize the intended target to other relatable targets, this assay endpoint is annotated to the cell cycle intended target family, where the subfamily is Cell proliferation, survival, death.
A total of 1060 chemcials from the ToxCast library were tested in eight-point concentration-response experiments. Cell culture and cytotoxicity assays were conducted at Thermo Fisher Scientific's Custom Services facility (Madison, WI). A single lot of human HepaRG cells (Thermo Fisher Scientific, Frederick, MD) was used for the cell culture experiments. 96-well format collagen type I coated plates of human HepaRG cells were prepared using established methods. Briefly, cryopreserved HepaRG cells were thawed, plated at a density of approximately 100,000 cells/well in HepaRG Thaw, Plate, and General Purpose media (HPRG770, Thermo Fisher Scientific), and incubated for 48 hours. 0.5% DMSO was selected as vehicle control to balance the requisite need of DMSO in HepaRG cultures to maintain differentiation (for example, baseline metabolism, proportions of hepatocytes vs. cholangiocytes), while enabling further hepatic receptor pathway activation (for example, PXR and CAR) in response to chemical exposure. 48 hours after plating, the culture medium was replaced with HepaRG Serum-Free Incudtion Media. Cells were exposed to each test chemical in duplicate and maintained in CO2 incubators for another 48 hours. Chemical plates were thawed to room temperature and 200x concentrations of treatment groups were prepared. 8-point conentration-reponse curves were made with the highest exposure at 100 uM, followed by half-log dilutions, all in 0.5% DMSO. Each test plate contained variouse controls, induction positive controls (1mM phenobarbital), cytotoxicity positive controls ([…] aflatoxin B1), vehicle controls (0.5% DMSO), and total lysis controls (0.5% DMSO). Cell morphology images were taken using an Essen IncuCyte FLR automated microscope, with six 96-well plates imaged in about 24 minutes. Images were captured and exported and JPEG files. Spent culture media was transfered to black-well plates for the LDH assay, and remaining media was sorted at -80 C for later use. Cells were treated with RLT buffer and frozen until shipped for gene expression analysis. Total RNA was isolated from the cell suspension in 75 uL of Buffer RLT (Qiagen, Germantown, MD 20874) by Quintiles/Expression Analysis (Durham, NC) using a custom isolation procedure. Total RNA from each plate well was transferred to a preamplification plate. Fluidigm's 96.96 Dynamic ArrayTM (Fluidigm, Amsterdam, the Netherlands) technology was used for gene expression analyses by quantitative reverse transcription polymerase chain reaction (qRT-PCR, performed by Quintiles/Expression Analysis, Durham, NC)89. Standard TaqManTM Assays (Applied Biosystems/ThermoFisher Scientific, Foster City, CA) were used to assess the expression of 93 genes selected based on their selectivity and sensitivity to important hepatic receptors known to be modulated by environmental chemicals; importance in human hepatocyte functionality; and hepatotoxicity. […]

Compound	outcome	AC50
CC(Oc1cccc(Cl)c1)C(=O)O (stereo not given)	inactive	–
Cc1nn(-c2cc(NS(C)(=O)=O)c(Cl)cc2Cl)c(=O)n1C(F)F	inactive	–
C#CC(C)(C)NC(=O)c1cc(Cl)cc(Cl)c1	inactive	–
CCCCOC(=O)[C@@H](C)Oc1ccc(Oc2ccc(C#N)cc2F)cc1	inactive	–
COP(=O)(NC(C)=O)SC (stereo not given)	inactive	–
CCOP(=S)(OCC)Oc1cc(C)nc(C(C)C)n1	inactive	–
CCC(=NOC/C=C/Cl)C1=C(O)CC(C2CCOCC2)CC1=O (stereo not given)	inactive	–
CN(C)C(=O)Nc1cccc(C(F)(F)F)c1	inactive	–
CCCOc1nn(C(=O)NS(=O)(=O)c2ccccc2C(=O)OC)c(=O)n1C	inactive	–
C[Si](Cn1cncn1)(c1ccc(F)cc1)c1ccc(F)cc1	–	35 µM (active)
CC[C@H](C)[C@H]1O[C@]2(C=C[C@@H]1C)C[C@@H]1C[C@@H](C/C=C(\C)[C@@H](O[C@H]3C[C@H](OC)[C@@H](O[C@H]4C[C@H](OC)[C@@H](NC)[C@H](C)O4)[C@H](C)O3)[C@@H](C)/C=C/C=C3\CO[C@@H]4[C@H](O)C(C)=C[C@@H](C(=O)O1)[C@]34O)O2	inactive	–
FC(F)C(F)(F)OCC(Cn1cncn1)c1ccc(Cl)cc1Cl (stereo not given)	–	30.2 µM (active)
CCC(CC)Nc1c([N+](=O)[O-])cc(C)c(C)c1[N+](=O)[O-]	inactive	–
C[N+]1(C)CCCCC1	inactive	–
CC(C)=CC1C(C(=O)OCN2C(=O)C3=C(CCCC3)C2=O)C1(C)C (stereo not given)	inactive	–
CCCSP(=O)(OCC)SCCC	inactive	–
CC(C)[C@H](C(=O)O[C@H](C#N)c1cccc(Oc2ccccc2)c1)c1ccc(Cl)cc1	inactive	–
CCCOCC(=Nc1ccc(Cl)cc1C(F)(F)F)n1ccnc1	inactive	–
CC1=NNC(=O)N(/N=C/c2cccnc2)C1	inactive	–
CN1COCN(Cc2cnc(Cl)s2)C1=N[N+](=O)[O-]	inactive	–

Compound	outcome	AC50
COP(=O)(OC)C(O)C(Cl)(Cl)Cl (stereo not given)	inactive	–
Nc1nc(N)nc(NC2CC2)n1	inactive	–
CCOP(=S)(OCC)Oc1ccc([N+](=O)[O-])cc1	inactive	–
CNC(=O)ON=C(C)SC	inactive	–
CCOP(=O)(OCC)Oc1cc(C)nc(C(C)C)n1	inactive	–
CSc1nc(NC(C)C)nc(NC(C)C)n1	inactive	–
CNC(=O)ON=C(SC)C(=O)N(C)C	inactive	–
Nc1c(Cl)cc([N+](=O)[O-])cc1Cl	–	50 µM (active)
CNc1cnn(-c2cccc(C(F)(F)F)c2)c(=O)c1Cl	inactive	–
O=c1ccc(=O)[nH][nH]1	inactive	–
COP(=O)(OC)OC(Br)C(Cl)(Cl)Br (stereo not given)	inactive	–
C#CCC1=C(C)C(OC(=O)C2C(C=C(C)C)C2(C)C)CC1=O (stereo not given)	inactive	–
COc1cc(OC)nc(Sc2cccc(Cl)c2C(=O)O)n1	inactive	–
COc1cccc(C(=O)NN(C(=O)c2cc(C)cc(C)c2)C(C)(C)C)c1C	inactive	–
CCCCSP(=O)(SCCCC)SCCCC	inactive	–
N#CSCSC#N	inactive	–
CC(COc1ccc(Oc2ccccc2)cc1)Oc1ccccn1 (stereo not given)	inactive	–
CCc1cccc(CC)c1N(COC)C(=O)CCl	inactive	–
CCOP(=O)(NC(C)C)Oc1ccc(SC)c(C)c1 (stereo not given)	inactive	–
O=[N+]([O-])c1cc(C(F)(F)F)c(Cl)c([N+](=O)[O-])c1Nc1ncc(C(F)(F)F)cc1Cl	inactive	–
